Source: PubChem
Shown are actives, neighbours in structure and some others; about 12% of the full set was active somewhere.
Shiga inhibitor = Shiga toxin inhibition | Vero cells, Shiga toxin protein synthesis inhibition reporter | inhibition, % at 38.7 µM | hit rate 9.2% among 290,000; in the data active = inhibition mostly above about 28%, no sharp cut-off; inactive = mostly below about 43%; also: 0% is about no effect
Sm TGR block = inhibitors of Schistosoma mansoni thioredoxin glutathione reductase; Q962Y6; purified TGR, DTNB reduction, TNB absorbance 405 nm; Potency, µM (titrated, usually from 114 µM), without a hit: top-dose activity change, negative = inhibition, most hits filed as inhibitors; hit rate 3% among 360,000; AID 485364; active = well fitted inhibition curve with a large enough effect; inconclusive = small, poorly fitted or top-dose-only effect; inactive = no such curve, though single readings can be large or run the other way; also: potency is read from the fitted curve at half-maximal effect; % is scaled to controls: 0 for no effect and ±100 for the full control effect; nearly all actives have a fitted effect of over 60% in size
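TGR 20 nM + NADPH 100 uM (dispensed conc.), cpd preinc 15 min RT; start with NADPH (500 uM addition) then DTNB (15 mM addition). Kinetic TNB absorbance, 405 nm filter. Four-parameter Hill fit across titration.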
FMDV inh = antivirals against foot and mouth disease virus; FMDV antiviral cell-based qHTS; Potency, µM (doses to about 57.9 µM), for the others: at the highest dose activity change, negative = inhibition, most hits filed as inhibitors; hit rate 1.2% among 410,000; AID 1159524; calls by dose curve; tested in HEK293T cells; also: read-out not given here; potency is read from the fitted curve at half-maximal effect; % is scaled to controls: 0 for no effect and ±100 for the full control effect; nearly all actives have a fitted effect of over 45% in size
Cycloheximide cs = counter-screen hit for Shiga toxin inhibitors, cycloheximide. cell reporter, cycloheximide protein synthesis inhibition counterscreen. max response, %. hit rate 12% among 300,000. AID 2314; in the data active = max response mostly above about 13%, no sharp cut-off; inactive = mostly below about 14%; also: read at 38.3 µM for the half of the compounds with a filed dose; 0% is about no effect
* hit, by the source's call; ? = inconclusive; . = no result given; + = active, no number.

SMILES | Shiga inhibitor | Sm TGR block | FMDV inh | Cycloheximide cs
CCOc1ccccc1C(=O)Nc1ccc2nc3c(c(Nc4ccc(OC)c(OC)c4)c2c1)CCCC3 | . | -5.7% | ? | .
NNC(=O)c1ccc2ccccc2n1 | 30.2 | 16.0% | ? | 5.1
Cn1nnnc1SCC(=O)c1cccs1 | -4.2 | 39.8µM* | 7.0% | 18.3
COc1ccc(-c2noc(COc3cc(C)ccc3C)n2)cc1OC | . | 1.0% | -18.5% | .
O=C(CN1C(=O)CC(c2ccco2)Sc2ccccc21)Nc1ccc(Br)cc1 (stereo unspecified) | . | -8.2% | -21.2% | .
Clc1ccccc1Cc1noc(CN2CCN(c3cnccn3)CC2)n1 | 34.3 | -14.3% | -25.0% | 13.0*
Oc1c(C=C2N=c3ccccc3=N2)sc(=S)n1C1CCCC1 | 25.2 | -8.2% | -0.7% | 19.0*
CCC(=O)N1CCc2cc(S(=O)(=O)NC(C(=O)NCCc3ccc(OC)c(OC)c3)C(C)C)ccc21 (stereo unspecified) | . | -7.8% | 0.4% | .
CCc1n[n+](CC(=O)c2ccccc2)c(N)s1 | 53.3 | 1.1% | -51.9% | 21.7*
COc1ccc(-c2cc(C(=O)OCC(=O)Nc3ccc4c(c3)OCO4)c3ccccc3n2)cc1 | 21.2 | -11.7% | 7.1% | 6.4
COc1ccccc1CNC(=O)C1CCCN(c2nn3cc(-c4ccc(F)cc4)nc3s2)C1 (stereo unspecified) | . | 0.4% | -27.9% | .
O=C1CCCc2cc(S(=O)(=O)N3CCCC(C(=O)Nc4ccc(F)c(Cl)c4)C3)ccc2N1 (stereo unspecified) | . | -1.8% | 31.6µM* | .
Cc1ccc2cccc(NC(=O)c3ccc(-c4ccc(Br)cc4)o3)c2n1 | . | -19.8% | -17.5% | .
OCC1CCN(Cc2nc(Cc3ccccc3Cl)no2)CC1 | 23.5 | 2.2% | 12.7% | 12.4*
CCCCN(C)S(=O)(=O)c1ccc(C(=O)N(CCN(C)C)c2nc3ccc(C)cc3s2)cc1 | 44.2* | 15.1% | 4.7% | 19.8*
Cc1nn(-c2ccccc2)c(Cl)c1/C=N/NC(=O)c1ccco1 | 104.0* | 7.3% | 40.5% | 51.7*
CCOc1ccc(OCC)c(NC(=O)c2nnn(CC(=O)Nc3ccc(C)cc3C)c2N)c1 | . | 6.3% | -18.1% | .
COC(=O)COc1ccc(S(=O)(=O)Nc2ccc3c(c2)OCCO3)cc1C | 68.1* | 4.1% | -17.6% | 24.8*
COc1ccc(Nc2ncnc3sccc23)cc1 | 72.3* | -16.3% | 51.8% | 30.5*
CCC(=O)NC(=S)Nc1ccc(N2CCOCC2)cc1 | 95.8* | -0.3% | 40.8% | 27.6*
COc1ccc2oc(=O)c(C(=O)NCCc3c(C)[nH]c4c(C)cccc34)cc2c1 | . | -5.1% | 0.0% | .
CCCCC(=O)Nc1ccc2c(c1)nc1n2CCOC1 | 89.4* | 8.1% | 55.0% | 19.8*
CCOc1ccc(OCC)c(NC(=O)CCc2nc3cccnc3n2-c2ccccc2)c1 | . | -2.1% | -19.5% | .
Cc1cc2n(n1)C(c1ccccc1)Nc1ccccc1-2 (stereo unspecified) | 13.7 | 3.6% | 4.7% | 8.9
O=C(CSc1ccccc1C(=O)O)NC12CC3CC(CC(C3)C1)C2 | 19.8 | -15.5% | -16.9% | 1.9
SMILES | Shiga inhibitor | Sm TGR block | FMDV inh | Cycloheximide cs
CC(NC(=O)c1ccco1)c1nnc2n1CCN(Cc1ccc(N3CCCC3)cc1)CC2 (stereo unspecified) | . | . | 4.0% | .
CCc1ccccc1NC(=O)Cn1c(=O)n(CC(=O)NCCc2ccccc2)c(=O)c2ccccc21 | . | 11.7% | -14.8% | .
CCCOc1ccc(-c2nn(-c3ccccc3)cc2C2NC(=O)NC(C)=C2C(=O)OC(C)C)cc1 (stereo unspecified) | . | -2.6% | -9.8% | .
CCn1c(SCc2nc3scc(-c4ccccc4)c3c(=O)[nH]2)nnc1-c1ccc(Cl)cc1 | -1.2 | -6.3% | ? | 1.1
NC(=O)C1CCN(C(=O)CCSc2ccccc2)CC1 | 43.8* | ? | 7.6% | 20.2*
NC(=S)N/N=C/c1cn(-c2ccccc2)nc1-c1cccnc1 | 21.7 | 7.4% | -6.9% | 19.1*
CCc1cccc(NC(=O)Cn2c(=O)n3nc(-c4cccc(F)c4)nc3c3ccccc32)c1 | . | 13.5% | -9.0% | .
COc1ccc(C2C(C(=O)Nc3ccccc3OC)=C(C)Nc3c(C(=O)Nc4ccccc4)cnn32)c(OC)c1 (stereo unspecified) | . | 33.0% | -12.0% | .
CC1(C)CC(=O)c2cc(NC(=O)c3ccccc3)c(=O)oc2C1 | 54.8* | -2.6% | 83.3% | 27.0*
OCCN1CCN(C(c2cccs2)c2ccc3cccnc3c2O)CC1 (stereo unspecified) | 14.9 | 0.316µM* | . | 10.6
CCc1ccc(CN(Cc2cccnc2)C(=O)/C=C/c2ccc(OC)cc2)cc1 | 34.0* | 2.3% | 6.7% | 25.0*
Cc1cc(/C=C2/C(=O)N(C)C(=S)N2C)ccc1N1CCCC1 | 93.1* | -22.8% | 9.6% | 32.0*
CCOc1cccc2cc(-c3nc4ccc(C(=O)O)cc4[nH]3)c(=O)oc12 | . | -10.0% | 11.2µM* | .
CCS(=O)(=O)N1Cc2ccccc2CC1C(=O)NCCc1ccccc1 (stereo unspecified) | 22.0 | -2.8% | 20.2% | 19.0*
CCOc1ccccc1CNC(=O)c1cnc2sc(N3CCOCC3)nn2c1=O | . | 0.8% | -12.9% | .
O=C(c1cc(-c2ccccc2)on1)N1CCCC1 | 148.8* | 6.3% | . | 30.1*
CCOc1ccc(C(=O)NCC(=O)Nc2ccncc2)cc1OCC | . | -3.5% | -7.0% | .
COc1ccc(CNC(=O)c2cc3cc(C)ccc3n2C)cc1 | . | 4.0% | 4.9% | .
COc1cc(OC)c(NC(=O)N2CCOc3ccc(C)cc32)cc1Cl | . | 2.4% | 0.0% | .
O=C(NCCc1ccc(Cl)cc1)c1cnc2sc(N3CCCCC3)nn2c1=O | . | 11.8% | -29.2% | .
CNCCCCc1cnc(C)c2[nH]c3ccccc3c12 | . | . | -9.9% | .
COc1cc(/C=N/n2cnnc2)ccc1OCCSc1ccc(C)cc1 | 33.5 | -0.2% | -8.6% | 21.6*
COc1ccc(-c2[nH]c(-c3ccccc3)nc2SCC(=O)Nc2ccc3c(c2)OCO3)cc1 | . | ? | -17.0% | .
COC(=O)c1cnn(-c2nc(OC)cc(OC)n2)c1C | 17.2 | 1.6% | -9.7% | -4.3
O=C(O)c1cccc(Nc2ncnc3c2cnn3-c2ccccc2)c1 | 105.8* | -15.4% | 46.0% | 35.1*
SMILES | Shiga inhibitor | Sm TGR block | FMDV inh | Cycloheximide cs
Cc1ccc(OCC(=O)Nc2ccc(F)cc2)cc1C | 46.2* | 1.2% | . | 38.6*
CCC(C)NC(=O)c1cc(-c2cccc(OC)c2)on1 (stereo unspecified) | . | 6.0% | 41.4% | .
c1ccc(OCc2nc(-c3ccncc3)no2)cc1 | 109.9* | 10.0% | 49.4% | 49.6*
O=C(O)/C=C/C(=O)Nc1ccccc1-c1ccccc1 | -10.5 | 10µM* | -27.2% | 3.8
Cc1cccc(N2CCN(C(=O)c3c4c(nc5ccccc35)C(=O)N(C3CCCCC3)C4)CC2)c1C | . | 3.0% | 0.0% | .
Cc1ccnc(SCC(=O)c2cccs2)n1 | 83.7* | -16.4% | 11.4% | 38.0*
CC1(C)CC(=O)C(C2C3=C(CC(C)(C)CC3=O)Oc3ccccc32)C(=O)C1 (stereo unspecified) | -7.9 | 5.01µM* | 4.1% | -1.5
Cc1ccc(CCNC(=O)C2CCCN(C(=O)N(C)C)C2)cc1 (stereo unspecified) | -3.7 | 7.3% | 28.1% | -2.4
C[C@H](NS(=O)(=O)c1ccccc1)C(=O)OCC(=O)NC(=O)Nc1ccc2c(c1)OCCO2 | 86.5* | -13.1% | 45.4% | 73.6*
Cc1ccc(C)c(CN2C(=O)c3ccccc3S(=O)c3ccc(C(=O)N4CCN(c5cccc(Cl)c5)CC4)cc32)c1 (stereo unspecified) | . | 2.9% | ? | .
COC(=O)c1c(C)[nH]c(O)c1C=Nc1ccc(C#N)cc1 | 2.3 | 12.6µM* | 12.5% | 7.5
